Screening results: PubChem, National Center for Advancing Translational Sciences (NCATS)
GBA activity = modulators of human glucocerebrosidase. P04062. purified enzyme, resorufin glucoside fluorescence (screen aimed at inhibitors), 20 min. Potency, µM. hit rate 1.1% among 48,000. AID 360; in the data active = potency below about 15 µM; inconclusive = mostly about 16 µM to 33 µM;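 also: the screen sought inhibitors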
Target sequence (P04062 whole entry, looked up): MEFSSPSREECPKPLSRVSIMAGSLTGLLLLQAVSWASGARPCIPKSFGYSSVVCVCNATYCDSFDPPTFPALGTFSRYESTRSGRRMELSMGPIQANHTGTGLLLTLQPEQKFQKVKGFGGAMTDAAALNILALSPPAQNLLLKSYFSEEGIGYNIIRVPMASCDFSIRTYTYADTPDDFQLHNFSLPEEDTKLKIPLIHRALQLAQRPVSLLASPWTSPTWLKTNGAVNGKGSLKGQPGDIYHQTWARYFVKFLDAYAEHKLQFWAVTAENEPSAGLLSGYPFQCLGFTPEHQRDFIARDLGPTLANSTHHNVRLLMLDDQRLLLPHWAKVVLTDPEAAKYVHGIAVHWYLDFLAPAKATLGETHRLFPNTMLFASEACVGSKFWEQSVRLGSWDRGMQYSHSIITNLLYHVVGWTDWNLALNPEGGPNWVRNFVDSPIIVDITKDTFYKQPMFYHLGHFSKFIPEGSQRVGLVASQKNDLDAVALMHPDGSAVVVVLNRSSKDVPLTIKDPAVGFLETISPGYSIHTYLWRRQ
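Normal human glucocerebrosidase (0.2 nM final) was assayed with resorufin β-D-glucopyranoside (30 uM final) in 50mM citric acid/KH2PO4, 10mM sodium taurocholate, 0.01% tween-20, pH 5.9. Compounds were titrated; fluorescence (Ex 548, Em 600) read after 20 min at RT.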
Luciferase inh = firefly luciferase inhibition. hit rate 2.2% among 72,000. purified firefly luciferase, luminescence, 8 min. Potency, µM (series often up to 57.1 µM), most hits filed as inhibitors. P08659. AID 411; active = well fitted inhibition curve with a large enough effect; inconclusive = small, poorly fitted or top-dose-only effect; also: nearly all actives have a fitted effect of over 40% in size
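Inhibition of light generation by firefly luciferase from ATP and luciferin was profiled with concentration-response curves per sample, ATP held at 10 uM within the enzyme's linear range. Plates were read by luminescence after an 8-minute ambient incubation.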
PK Bst = modulators of Bacillus stearothermophilus pyruvate kinase | hit rate 1.2% among 51,000 | Potency, µM | purified pyruvate kinase, luminescence ATP production; ribose 5-phosphate activator present at AC10; in the data active = potency below about 11 µM; inconclusive = mostly about 12 µM to 25 µM;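 the screen sought inhibitors and activators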
Hits are given with their value; ! = a repeat was not active; [ ] = remark or other dose. Compounds with a hit are over-represented: about 3.2% of the library has one in this group of screens.

For Cn1cccc1-c1nc2ccc(NC(=O)c3cccs3)cc2[nH]1 the results were GBA activity inactive, Luciferase inh inactive and PK Bst inactive.
Screening O=[N+]([O-])c1cccc(/C=N\NC2=CS(=O)(=O)C=C2)c1 returned Luciferase inh inactive[11.4 µM].
CS(=O)(=O)Nc1cccc(-c2ccc3ncnc(Nc4ccc(F)cc4)c3c2)c1 was read as Luciferase inh inactive[2.29 µM].
`N#CC1=C(N)C(C#N)(C#N)[C@H](c2c(F)cccc2F)[C@H]2CC3(CC=C12)OCCO3` gave GBA activity 13.6, Luciferase inh inactive and PK Bst inactive.
`CCNc1nc(C)nc2c1oc1ccccc12` gave GBA activity inactive, Luciferase inh inactive and PK Bst inactive.
`CCN1C(=O)[C@@H]2[C@H]3C(=CC[C@H]2C1=O)C(=O)[C@H]1OC1[C@H]3O` (stereo not given in full) gave Luciferase inh inactive[11.4 µM].
Screening COc1ccc(C(=O)Nc2ccccc2C(N)=O)cc1 returned GBA activity inactive, Luciferase inh 12.6µM and PK Bst inactive.
`O=C(O)CCCNc1cc(N2CCC3(CC2)OCCO3)c2noc3c2c1C(=O)c1ccccc1-3` gave GBA activity 12, Luciferase inh 25µM and PK Bst inactive.
C[C@H](O)[C@@H]1C(=O)N2C(C(=O)O)=C(SCCN=CN)C[C@@H]12 was read as Luciferase inh inactive.
`COc1ccc(NC(=O)C2CCCN(S(=O)(=O)c3ccc(C)cc3)C2)cc1OC` (stereo not given) gave GBA activity inactive, Luciferase inh inactive and PK Bst 5.37.
Screening Fc1cccc2sc(Nc3nnc(-c4ccccc4)o3)nc12 returned GBA activity inactive, Luciferase inh 12.6µM and PK Bst inactive.
Nc1nc(SCC(=O)O)[nH]c(=O)c1N was read as Luciferase inh inactive[11.4 µM].
`COc1ccc(-c2cc3nc(C)cc(NCCO)n3n2)cc1` gave GBA activity inactive, Luciferase inh inconclusive and PK Bst inconclusive.
COc1ccc(-c2nc3cnc(N4CCOCC4)nc3n(C3CC3)c2=O)cc1 was read as Luciferase inh inactive[11.4 µM].
`c1cncc(-c2cncnc2-n2ccnc2)c1` gave Luciferase inh inactive[2.29 µM].
For COC(=O)N1CCC2(CCCN(C(=O)Nc3ccc(OC)cc3)C2)CC1 the results were Luciferase inh inactive[11.4 µM].
`Cc1cc(C)c2c(n1)nn1c(NCCCn3ccnc3)cc(C)nc21` gave GBA activity inactive, Luciferase inh inactive and PK Bst inactive.
Screening O=C(/C=C/c1ccccc1)c1ccccc1 returned Luciferase inh 10µM and PK Bst inactive.
For O=C(Nc1cccc(Cl)c1)N(CCCN1CCOCC1)Cc1ccccc1F the results were GBA activity 11.4, Luciferase inh inactive and PK Bst inactive.
c1coc(-c2nnc3sc(-c4cccs4)nn23)c1 was read as Luciferase inh inactive and PK Bst 8.98.
For O=C(Nc1ccccc1)[C@@]12C[C@@H]1/C(=N/O)c1ccccc1O2 the results were Luciferase inh inactive.
`Cc1ccccc1CS(=O)(=O)c1nnc([C@H](CC(C)C)NC(=O)OC(C)(C)C)o1` gave Luciferase inh inactive and PK Bst inactive.
COc1cccc(Nc2ncc3nc(CCc4ccccc4)c(=O)n(CCC#N)c3n2)c1 was read as Luciferase inh inactive[11.4 µM].
For Nc1nc2nccc(-c3ccc(Cl)cc3)n2n1 the results were GBA activity inactive, Luciferase inh inconclusive and PK Bst 6.04.
Screening COc1cccc(C(=O)Nc2c(F)c(F)c(F)c(F)c2F)c1 returned GBA activity inconclusive, Luciferase inh inactive and PK Bst inactive.
Screening Nc1cccc(-c2nc3ccc(N)cc3s2)c1 returned Luciferase inh 1µM and PK Bst 0.711.
`CCCCNC(=O)c1cc(-c2ccc(OC)cc2)on1` gave GBA activity inactive, Luciferase inh inactive and PK Bst inactive.
For CCCNC(=O)OC[C@@H]1O[C@H](CCO/N=C(\C)CCN2CCCc3nc(C)c(C)cc32)C=C[C@@H]1Oc1ccc(OC)cc1 the results were Luciferase inh inactive[11.4 µM].
Screening O=S(=O)(c1ccccc1)N1CCC2(CCCN(c3ccccn3)C2)CC1 returned Luciferase inh inactive[11.4 µM].
Cc1nn(-c2nc3ccccc3s2)c(N)c1-c1ccc(Cl)cc1 was read as GBA activity 10.5, Luciferase inh inactive and PK Bst 7.81.
`Cc1ccnc(N2CCC(C(=O)Nc3nnc(C)s3)CC2)n1` gave GBA activity 12, Luciferase inh inactive and PK Bst inactive.
Screening O=c1c(CCc2ccccc2)nc2cnc(Oc3ccccc3)nc2n1C1CC1 returned Luciferase inh inactive[11.4 µM].
Screening CCNc1ncc2nc(-c3ccc(Cl)cc3)c(=O)n(-c3ccccc3)c2n1 returned Luciferase inh inactive[11.4 µM].
Screening N#Cc1ccccc1-c1ccc2ncnc(NC3CC3)c2c1 returned Luciferase inh inactive[2.29 µM].
For CCn1ccc(C(=O)Oc2ccc(C(C)C)cc2)n1 the results were GBA activity inactive, Luciferase inh 12.6µM and PK Bst inactive.
`COc1ccc(NC(=O)N2CCCC3(CCN(C(=O)c4ccc(OC)cc4)CC3)C2)cc1` gave Luciferase inh inactive[11.4 µM].
For O=C(OCC(=O)c1cccs1)c1ccccc1 the results were Luciferase inh 12.6µM.
`Cn1c(=O)c2nc(-c3ccccc3)oc2c2ccccc21` gave GBA activity inactive, Luciferase inh inactive and PK Bst 0.432.
Screening Cc1ccc(C2/C(=C(/O)c3cnn(-c4ccccc4)c3C)C(=O)C(=O)N2CCN2CCOCC2)o1 (stereo not given) returned Luciferase inh inactive and PK Bst inactive.
Screening O=c1cc(-c2ccccc2)[nH]n1-c1nc2ccccc2[nH]1 returned GBA activity inactive and Luciferase inh inactive.
For O=C(Oc1ccccc1)N1CCC2(CC1)CN(c1ccncc1)C2 the results were Luciferase inh inactive[11.4 µM].
`COc1cc2c(cc1OC)CN(C(=O)C(C)(C)C)CC2` gave Luciferase inh inactive.
Cc1c(/C(O)=C2/C(=O)C(=O)N(CCN3CCOCC3)C2c2cccs2)cnn1-c1ccccc1 (stereo not given) was read as GBA activity inactive and Luciferase inh 12.6µM.
COc1ncc2nc(-c3cccs3)c(=O)n(Cc3cccs3)c2n1 was read as Luciferase inh inactive[11.4 µM].
Cc1ccc(S(=O)(=O)N2CCCC(C(=O)NC3=NCCS3)C2)cc1 (stereo not given) was read as GBA activity inconclusive, Luciferase inh inactive and PK Bst 6.31.
`CCN1/C(=C/C(C)=O)Sc2ccc(OC)cc21` gave GBA activity inactive, Luciferase inh inactive and PK Bst inactive.
COc1ccc(CNC(=O)Nc2cccc(C)c2)cc1 was read as GBA activity inactive, Luciferase inh inactive and PK Bst inactive.
Screening Cc1ccc2nc(-c3ccc(NC(=O)c4ccc(N)cc4)c(S(=O)(=O)O)c3)sc2c1 returned Luciferase inh inactive[11.4 µM].
CCC1=C(C[C@H]2NCCc3ccccc32)C[C@@H]2c3cc(OC)c(OC)cc3CCN2C1 was read as Luciferase inh inactive[11.4 µM].
Screening C#CCCCO/N=C1/[C@H]2O[C@@H]2[C@@H](O)[C@H]2[C@H]1CCn1c(=O)n(-c3ccccc3)c(=O)n12 returned Luciferase inh inactive[11.4 µM].
O=S(=O)(Nc1ccc2nc(-c3ccc(Br)o3)[nH]c2c1)c1ccccc1 was read as GBA activity inactive, Luciferase inh inactive and PK Bst inactive.
